# From PubChem
# LYPLA1 counter = blocks human lysophospholipase 1, a PME1 counter-screen. O75608. recombinant LYPLA1, FP-Rh probe fluorescence polarization. inhibition, % at 5.9 µM. 0.16% of 320,000 active;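 active means inhibition above the mean of all tested compounds plus 3 SD, set per campaign, cut at about 14% in these data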;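 further: inhibitors block serine hydrolase probe labeling of LYPLA1 so polarization falls; 0% = enzyme with DMSO and 100% = wells lacking LYPLA1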
# LYPLA2 inh = counter-screen for PME1 inhibitors: inhibitors of human LYPLA2 | AID 2177 | recombinant LYPLA2, FP-Rh probe fluorescence polarization | 0.38% of 320,000 active | inhibition, % at 5.9 µM;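 active means inhibition above the screen-wide mean plus 3 SD, limit set per campaign, cut at about 26% in these data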;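 further: 0% = LYPLA2 with DMSO and 100% = wells lacking LYPLA2 enzyme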
# ZTA counter = counter-screen for EBNA-1 inhibitors: inhibitors of Epstein-Barr virus ZTA. ZTA-DNA binding, fluorescence polarization. inhibition, % at 11 µM. 0.15% of 320,000 active; in the data active means inhibition above about 33%
# PREPL inh = human PREPL enzyme inhibition | inhibition, % at 5.96 µM | 0.68% of 320,000 active | AID 2751 | Q4J6C6 | recombinant PREPL, fluorescence polarization activity-based probe;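 further: 0% = enzyme with DMSO and 100% = wells lacking enzyme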
# EBNA-1 inhibitor = blocks EBNA-1 binding to DNA. EBNA-1 DNA binding, fluorescence polarization. inhibition, % at 14.8 µM. 0.34% of 300,000 active; in the data active means inhibition above about 28%
# LYPLA1 conf = counter-screen for PME1 inhibitors: confirmation of human LYPLA1 inhibitors; 69% of 480 active; recombinant LYPLA1, FP-Rh probe fluorescence polarization; shares compounds with LYPLA1 counter; inhibition, % at 5.9 µM;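 active means mean inhibition across replicates above the hit cutoff set in the primary screen, cut at about 15% in these data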;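 further: loss of FP-Rh probe labeling of LYPLA1 seen as lower polarization; 0% = LYPLA1 with DMSO and 100% = wells lacking LYPLA1 enzyme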
# LYPLA2 confirm = LYPLA2 (human) inhibition, confirmation counter-screen. shares compounds with LYPLA2 inh. inhibition, % at 5.9 µM. 72% of 1,100 active. recombinant LYPLA2, FP-Rh probe fluorescence polarization;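 active means mean inhibition across replicates above the hit cutoff set in the primary screen, cut at about 26% in these data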;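 further: blocked labeling of the enzyme by serine hydrolase FP-Rh probe lowers polarization; 0% = enzyme with DMSO and 100% = wells lacking LYPLA2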
# PREPL inh cf = human PREPL inhibition, confirmation; shares compounds with PREPL inh; 67% of 2,000 active; inhibition, % at 5.96 µM; recombinant PREPL, fluorescence polarization activity probe; AID 2803;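 further: 0% = protein with DMSO and 100% = wells lacking protein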
# * hit, by the source's call; / = no result shown; ! = not active in a repeat. Shown are actives, neighbours in structure and some others; about 1.3% of the full set was active somewhere. Unless noted, no stated cut-off is given here; in the data, active means inhibition above about 43%; inactive means the rest.
SMILES,LYPLA1 counter,LYPLA2 inh,ZTA counter,PREPL inh,EBNA-1 inhibitor,others
Clc1ccc(C[n+]2c(-c3ccccc3)cc(-c3ccccc3)cc2-c2ccccc2)cc1,0.1,2.6,-1.5,71.0*,-6.0,PREPL inh cf=62.9*
C=CCn1c(O)c(C(C)=Nc2ccc(N(CC)CC)cc2)c(=O)[nH]c1=O,0.3,2.4,3.3,7.1,-1.4,
O=C1NC(=O)C(=Cc2ccc(Oc3ccc([N+](=O)[O-])cc3)cc2)C(=O)N1,5.5,38.3*,-8.9,-14.8,-12.5,
COc1cccc(-n2c(CN3CCN(C)CC3)nc3ccc([N+](=O)[O-])cc3c2=O)c1,-0.8,-1.0,10.0,22.2,2.8,
Cc1cc(OC(C)C(=O)NCC(O)c2ccccc2)c2c3c(c(=O)oc2c1)CCCC3 (stereo unspecified),-0.5,-3.4,2.5,-5.1,2.8,
CCCCc1nc2ccccc2c(=O)n1-c1ccccc1O,2.1,-4.5,-21.6,110.8*,-22.4,PREPL inh cf=-2.0
Cc1cccc(NC(=O)COC(=O)c2cc(C)n(C3CC3)c2C)c1,-4.0,-2.4,4.0,6.0,/,
CC(=NCCc1c[nH]c2ccccc12)c1c(O)n(Cc2ccccc2)c(=O)[nH]c1=O,-2.2,30.8*,-5.8,43.3*,9.4,LYPLA2 confirm=27.4*;PREPL inh cf=41.6
COc1cc2[nH]c(=O)n(-c3cccc(Cl)c3)c(=O)c2cc1OC,-1.8,-4.0,-9.4,-1.5,2.4,
Cc1ccc(Cn2nnnc2CN2CCC(n3nnc4cc(C)ccc43)CC2)cc1,-0.7,26.6*,-6.8,-5.2,11.5,LYPLA2 confirm=24.1
NP(=O)(OCCCCc1ccccc1)Oc1ccccc1Cl (stereo unspecified),19.2*,25.1,0.8,16.5,16.3,LYPLA1 conf=9.0
COc1ccc2c3c([nH]c2c1)C(C)=NCC3,-4.3,-7.7,-14.2,71.3*,-10.3,PREPL inh cf=33.0
O=C(O)c1cccc2c1NC(C(=O)O)C1CC(Sc3ccccc3[N+](=O)[O-])C(Cl)C21 (stereo unspecified),12.0,29.0*,109.5*,33.5,35.4*,LYPLA2 confirm=11.6
CCN(CC)c1ccc(N=Cc2c(O)n(-c3ccccc3C)c(=O)[nH]c2=O)cc1,-2.0,-0.9,32.5,27.8,-7.1,
CCc1ccc(NC(=O)CCNC(=O)N2C[C@H]3C[C@@H](C2)c2cccc(=O)n2C3)cc1,-2.0,-4.8,-10.7,6.8,-20.1,
CC[n+]1c(/C=C/C=C/c2ccc(N(C)C)cc2)sc2ccccc21,-51.2,-105.4,163.9*,9.5,105.1*,
Fc1ccc(C[n+]2c(-c3ccccc3)cc(-c3ccccc3)cc2-c2ccccc2)cc1,0.2,6.9,-8.0,41.5,-1.1,
CCC(=NCCc1c[nH]c2ccccc12)c1c(O)n(-c2ccc(C)cc2)c(=O)[nH]c1=O,-3.3,-3.8,0.8,44.4*,6.3,PREPL inh cf=46.1*
O=C(COc1ccc(Cl)cc1)N1CCN(C2CCCC2)CC1,1.2,9.4,9.5,9.3,-4.3,
NC(Cc1cc(O)c(O)cc1O)C(=O)O (stereo unspecified),-24.5,2.9,49.0*,67.0*,89.6*,
Oc1c(Cl)c(Cl)c(Cl)c(Cl)c1Cl,9.2,28.1*,16.3,1.7,-7.5,LYPLA2 confirm=34.3*
CC(=O)c1ccc2c(c1)C1C(Cl)C(Sc3ccccc3[N+](=O)[O-])CC1C(C(=O)O)N2 (stereo unspecified),1.3,13.5,-9.3,-0.7,-15.8,
COc1c(C=C2C(=O)NC(=O)NC2=O)c(CCN(C)C(=O)c2ccccc2)cc2c1OCO2,6.6,4.1,2.2,5.3,8.2,
O=C1NC(=O)C(=Cc2ccc3ccccc3c2)C(=O)N1,-0.6,2.2,3.3,-3.9,2.6,
CN1C[C@H](CO)C=C2c3cccc4[nH]cc(c34)C[C@H]21,1.5,-1.6,-4.8,42.4,-12.3,
CCN(CC)C(=O)c1ccc(NC(=O)COc2ccc(-c3nn(C)c(=O)c4ccccc34)cc2)cc1,12.5,31.7*,2.9,4.0,0.5,LYPLA2 confirm=31.4*
COc1ccc2[nH]cc(C3=CCNCC3)c2c1,0.5,0.1,-9.5,50.7*,7.2,
